Measured values from PubChem BioAssay (EPA / NIEHS).
Active and inactive are the calls of the source. How the source made its calls: active means hit-call score of the fitted dose curve at least 0.9, where 1 is the maximum; inactive means score below 0.9.

How the values were obtained:
Conditions in all cases: mRNA level, 48 h; actives raise or lower the signal
CYP4A11 (gene 1579) = test: LTEA_HepaRG_CYP4A11: Life Technologies and Expression Analysis (LTEA) Assay for CYP4A11 using HepaRG (AID 2283486)
Summary of the method: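 Readout is CYP4A11 transcript level by qRT-PCR, normalized to three housekeeping genes and fitted bidirectionally against 0.5% DMSO. Human HepaRG cells were treated 48 h, in duplicate, with an 8-point half-log series topping at 100 uM.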

[1] = read-out: Cytochrome P450 3A4 (Homo sapiens) (UniProt P08684); test: LTEA_HepaRG_CYP3A4: Life Technologies and Expression Analysis (LTEA) Assay for CYP3A4 using HepaRG (AID 2283487)
Summary of the method: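 Differentiated HepaRG cells in serum-free induction medium exposed in duplicate for 48 h to 8 half-log concentrations up to 100 uM in 0.5% DMSO. CYP3A4 mRNA measured by qRT-PCR normalized to ACTB, GAPDH and POLR2A; bidirectional fit versus DMSO.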

[2] = read-out: DNA damage-inducible transcript 3 (DDIT3), DDIT3 (gene 1649); test: LTEA_HepaRG_DDIT3: Life Technologies and Expression Analysis (LTEA) Assay for DNA damage-inducible transcript 3 (DDIT3) using HepaRG (AID 2283488)
Summary of the method: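 HepaRG cells, 48 h after plating, exposed 48 h in serum-free induction medium to 8 half-log concentrations up to 100 uM in 0.5% DMSO, in duplicate. DDIT3 mRNA measured by TaqMan qRT-PCR, normalized to ACTB, GAPDH and POLR2A. Fitted bidirectionally against DMSO.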

[3] = read-out: Pro-epidermal growth factor (Homo sapiens) (UniProt P01133); test: LTEA_HepaRG_EGF: Life Technologies and Expression Analysis (LTEA) Assay for Epidermal growth factor (EGF) using HepaRG (AID 2283489)
Summary of the method: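 EGF transcript measured by Fluidigm TaqMan qRT-PCR with three housekeeping genes for normalization, 48 h after dosing HepaRG cultures in duplicate (top 100 uM, half-log steps, 0.5% DMSO vehicle). Gain or loss relative to DMSO fitted.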

[4] = read-out: Early growth response protein 1 (EGR1) transcription factor, EGR1 (gene 1958); test: LTEA_HepaRG_EGR1: Life Technologies and Expression Analysis (LTEA) Assay for Early growth response protein 1 (EGR1) transcription factor using HepaRG (AID 2283490)
Summary of the method: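 Differentiated human HepaRG cells in serum-free induction medium were exposed in duplicate for 48 h to eight concentrations (top 100 uM, half-log steps) in 0.5% DMSO. EGR1 mRNA was quantified by qRT-PCR, normalized to ACTB, GAPDH and POLR2A, and fitted bidirectionally versus DMSO.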

[5] = read-out: Ezrin (EZR), EZR (gene 7430); test: LTEA_HepaRG_EZR: Life Technologies and Expression Analysis (LTEA) Assay for Ezrin (EZR) using HepaRG (AID 2283491)
Summary of the method: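 Differentiated human HepaRG cells, 48 h after plating, were exposed in serum-free induction medium for 48 hours to eight half-log concentrations up to 100 uM in 0.5% DMSO. EZR mRNA was measured by TaqMan qRT-PCR, normalized to ACTB, GAPDH and POLR2A, and fitted bidirectionally against DMSO.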

[6] = read-out: Cytochrome P450 3A7 (Homo sapiens) (UniProt P24462); test: LTEA_HepaRG_CYP3A7: Life Technologies and Expression Analysis (LTEA) Assay for CYP3A7 using HepaRG (AID 2283492)
Summary of the method: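 CYP3A7 transcript measured by qRT-PCR (ACTB, GAPDH, POLR2A normalization) after 48 h chemical exposure of HepaRG cells in duplicate. Eight half-log concentrations, maximum 100 uM, 0.5% DMSO vehicle; bidirectional curve fitting against DMSO baseline.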

CYP3A5 (gene 1577) = test: LTEA_HepaRG_CYP3A5: Life Technologies and Expression Analysis (LTEA) Assay for CYP3A5 using HepaRG (AID 2283493)
Summary of the method: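 HepaRG cells, plated 48 h then in serum-free induction medium, dosed in duplicate for 48 h with eight half-log concentrations up to 100 uM in 0.5% DMSO. Gene mRNA by Fluidigm TaqMan qRT-PCR, normalized to ACTB, GAPDH, POLR2A.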

[7] = read-out: Cytochrome P450 4A22 (Homo sapiens) (UniProt Q5TCH4); test: LTEA_HepaRG_CYP4A22: Life Technologies and Expression Analysis (LTEA) Assay for Cytochrome P450 4A22 (CYP4A22) using HepaRG (AID 2283495)
Summary of the method: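 Gene expression measured by qRT-PCR against three housekeeping genes (ACTB, GAPDH, POLR2A), with gain or loss fitted relative to 0.5% DMSO vehicle. HepaRG cultures received 48 h chemical treatment, top concentration 100 uM, half-log steps, duplicate wells.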

[8] = read-out: Cytochrome P450 7A1 (Homo sapiens) (UniProt P22680); test: LTEA_HepaRG_CYP7A1: Life Technologies and Expression Analysis (LTEA) Assay for Cytochrome P450 7A1 (CYP7A1) using HepaRG (AID 2283496)
Summary of the method: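 HepaRG cells plated 48 h, then switched to serum-free induction medium and exposed in duplicate for 48 h to 8-point half-log series from 100 uM in 0.5% DMSO. CYP7A1 mRNA by qRT-PCR (TaqMan), normalized to ACTB/GAPDH/POLR2A; bidirectional fit versus DMSO.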

[9] = read-out: Glutathione S-Transferase (GSTA2), GSTA2 (gene 2939); test: LTEA_HepaRG_GSTA2: Life Technologies and Expression Analysis (LTEA) Assay for Glutathione S-Transferase (GSTA2) using HepaRG (AID 2283497)
Summary of the method: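 Human HepaRG cells, plated 48 h, then exposed in serum-free induction medium for 48 h to eight half-log concentrations up to 100 uM in 0.5% DMSO, duplicate. GSTA2 mRNA by qRT-PCR, normalized to ACTB/GAPDH/POLR2A; bidirectional fit versus DMSO.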

[10] = read-out: Glutamate-cysteine ligase catalytic (GCLC), GCLC (gene 2729); test: LTEA_HepaRG_GCLC: Life Technologies and Expression Analysis (LTEA) Assay for Glutamate-cysteine ligase catalytic (GCLC) using HepaRG (AID 2283498)
Summary of the method: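 Differentiated human HepaRG cells, plated 48 h then switched to serum-free induction medium, were exposed in duplicate for 48 h to 8 half-log concentrations topping at 100 uM in 0.5% DMSO. GCLC mRNA was quantified by qRT-PCR against ACTB, GAPDH and POLR2A.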

[11] = read-out: growth arrest and DNA damage 45 (GADD45G), GADD45G (gene 10912); test: LTEA_HepaRG_GADD45G: Life Technologies and Expression Analysis (LTEA) Assay for growth arrest and DNA damage 45 (GADD45G) using HepaRG (AID 2283499)
Summary of the method: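 GADD45G transcript level by qRT-PCR (housekeeping-normalized: ACTB, GAPDH, POLR2A) after 48 h chemical treatment of a single HepaRG lot in serum-free induction medium; eight-point half-log series up to 100 uM in 0.5% DMSO, duplicates, up- or down-regulation scored.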

[12] = read-out: Glutamate-cysteine ligase regulatory (GCLM), GCLM (gene 2730); test: LTEA_HepaRG_GCLM: Life Technologies and Expression Analysis (LTEA) Assay for Glutamate-cysteine ligase regulatory (GCLM) using HepaRG (AID 2283500)
Summary of the method: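 Differentiated HepaRG cells exposed 48 h in serum-free induction medium to eight half-log concentrations up to 100 uM (0.5% DMSO). GCLM mRNA by TaqMan qRT-PCR, normalized to ACTB, GAPDH and POLR2A; bidirectional fit versus DMSO.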

[13] = read-out: Glutathione S-transferase M3 (GSTM3), GSTM3 (gene 2947); test: LTEA_HepaRG_GSTM3: Life Technologies and Expression Analysis (LTEA) Assay for Glutathione S-transferase M3 (GSTM3) using HepaRG (AID 2283501)
Summary of the method: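 GSTM3 transcript levels came from Fluidigm TaqMan qRT-PCR normalized to three housekeeping genes, fitted in both directions against DMSO. HepaRG cultures received chemicals for 48 h in serum-free induction medium (0.5% DMSO), 8 half-log concentrations up to 100 uM, duplicate.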

[14] = read-out: Heat shock 70 kDa protein 1 (HSPA1A), gene 3303; test: LTEA_HepaRG_HSPA1A: Life Technologies and Expression Analysis (LTEA) Assay for Heat shock 70 kDa protein 1 (HSPA1A) using HepaRG (AID 2283502)
Summary of the method: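 Human HepaRG cells in serum-free induction medium were exposed in duplicate for 48 h to 8 half-log concentrations, highest 100 uM, in 0.5% DMSO. HSPA1A mRNA read by TaqMan qRT-PCR, normalized to ACTB, GAPDH, POLR2A, fitted bidirectionally against DMSO.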

[15] = read-out: Hypoxia-inducible factor 1-alpha (Homo sapiens) (UniProt Q16665); test: LTEA_HepaRG_HIF1A: Life Technologies and Expression Analysis (LTEA) Assay for Hypoxia-inducible factor 1 (HIF1A) Trancription factor using HepaRG (AID 2283503)
Summary of the method: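 Differentiated HepaRG cells in serum-free induction medium exposed 48 h, in duplicate, to 8-point half-log series from 100 uM in 0.5% DMSO. HIF1A mRNA measured by TaqMan qRT-PCR, normalized to ACTB/GAPDH/POLR2A, fitted bidirectionally versus DMSO.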

[16] = read-out: 3-Hydroxy-3-Methylglutaryl-CoA Synthase 2 (HMGCS2), HMGCS2 (gene 3158); test: LTEA_HepaRG_HMGCS2: Life Technologies and Expression Analysis (LTEA) Assay for 3-Hydroxy-3-Methylglutaryl-CoA Synthase 2 (HMGCS2) using HepaRG (AID 2283504)
Summary of the method: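 Readout is HMGCS2 transcript by qRT-PCR, housekeeping-normalised (ACTB/GAPDH/POLR2A) and fitted bidirectionally against 0.5% DMSO. Differentiated HepaRG cells received chemicals 48 h, duplicate wells, eight half-log concentrations topping at 100 uM.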

HGF (gene 3082) = test: LTEA_HepaRG_HGF: Life Technologies and Expression Analysis (LTEA) Assay for Hepatocyte Growth Facto (HGF) using HepaRG (AID 2283505)
Summary of the method: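 HGF transcript was quantified by TaqMan qRT-PCR against three housekeeping genes after 48 h treatment of HepaRG cells. Exposure ran in duplicate over eight half-log steps topping at 100 uM in 0.5% DMSO vehicle.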

[17] = read-out: Fatty Acid-Binding Protein 1 (FABP1), FABP1 (gene 2168); test: LTEA_HepaRG_FABP1: Life Technologies and Expression Analysis (LTEA) Assay for Fatty Acid-Binding Protein 1 (FABP1) using HepaRG (AID 2283494)
Summary of the method: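 Differentiated human HepaRG cells were exposed in duplicate for 48 h in serum-free induction medium to 8-point half-log concentration series topping at 100 uM in 0.5% DMSO. FABP1 mRNA measured by TaqMan qRT-PCR, normalized to ACTB/GAPDH/POLR2A; bidirectional fit versus DMSO.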

Measured: AC50

Cytochrome P450 3A7 (Homo sapiens), sequence (P24462 whole entry, looked up): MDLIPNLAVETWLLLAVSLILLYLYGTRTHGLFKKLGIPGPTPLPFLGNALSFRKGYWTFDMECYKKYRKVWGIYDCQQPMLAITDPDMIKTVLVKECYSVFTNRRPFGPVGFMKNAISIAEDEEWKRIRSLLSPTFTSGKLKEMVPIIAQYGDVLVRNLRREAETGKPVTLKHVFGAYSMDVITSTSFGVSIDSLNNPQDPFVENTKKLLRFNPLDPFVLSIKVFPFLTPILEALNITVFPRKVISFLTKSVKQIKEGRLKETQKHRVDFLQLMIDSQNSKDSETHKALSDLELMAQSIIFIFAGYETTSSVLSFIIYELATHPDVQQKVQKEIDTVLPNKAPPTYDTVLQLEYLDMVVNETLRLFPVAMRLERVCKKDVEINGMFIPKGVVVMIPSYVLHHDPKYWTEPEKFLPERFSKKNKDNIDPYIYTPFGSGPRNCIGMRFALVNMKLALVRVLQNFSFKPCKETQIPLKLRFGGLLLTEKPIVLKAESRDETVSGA
Hypoxia-inducible factor 1-alpha (Homo sapiens), sequence (Q16665 whole entry, looked up): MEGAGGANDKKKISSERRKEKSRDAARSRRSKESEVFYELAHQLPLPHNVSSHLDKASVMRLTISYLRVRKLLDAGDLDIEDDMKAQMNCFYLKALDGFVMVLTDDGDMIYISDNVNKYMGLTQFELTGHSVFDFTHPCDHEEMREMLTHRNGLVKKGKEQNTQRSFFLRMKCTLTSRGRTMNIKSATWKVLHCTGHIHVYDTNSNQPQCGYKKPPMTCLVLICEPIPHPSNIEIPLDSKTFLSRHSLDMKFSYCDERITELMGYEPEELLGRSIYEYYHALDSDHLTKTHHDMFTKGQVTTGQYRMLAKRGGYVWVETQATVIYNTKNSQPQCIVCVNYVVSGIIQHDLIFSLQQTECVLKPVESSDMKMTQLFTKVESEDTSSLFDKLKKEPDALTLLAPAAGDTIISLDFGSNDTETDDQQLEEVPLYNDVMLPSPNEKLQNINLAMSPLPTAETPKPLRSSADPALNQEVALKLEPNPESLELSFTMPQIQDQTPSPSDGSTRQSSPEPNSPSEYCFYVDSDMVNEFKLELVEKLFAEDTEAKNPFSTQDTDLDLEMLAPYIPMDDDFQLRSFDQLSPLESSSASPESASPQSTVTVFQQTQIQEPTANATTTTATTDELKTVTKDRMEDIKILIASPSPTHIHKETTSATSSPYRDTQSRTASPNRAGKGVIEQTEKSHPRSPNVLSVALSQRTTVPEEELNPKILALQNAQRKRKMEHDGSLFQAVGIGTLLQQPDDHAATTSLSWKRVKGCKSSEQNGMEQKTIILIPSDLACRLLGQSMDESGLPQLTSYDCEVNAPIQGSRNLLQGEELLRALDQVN
Cytochrome P450 3A4 (Homo sapiens), sequence (P08684 whole entry, looked up): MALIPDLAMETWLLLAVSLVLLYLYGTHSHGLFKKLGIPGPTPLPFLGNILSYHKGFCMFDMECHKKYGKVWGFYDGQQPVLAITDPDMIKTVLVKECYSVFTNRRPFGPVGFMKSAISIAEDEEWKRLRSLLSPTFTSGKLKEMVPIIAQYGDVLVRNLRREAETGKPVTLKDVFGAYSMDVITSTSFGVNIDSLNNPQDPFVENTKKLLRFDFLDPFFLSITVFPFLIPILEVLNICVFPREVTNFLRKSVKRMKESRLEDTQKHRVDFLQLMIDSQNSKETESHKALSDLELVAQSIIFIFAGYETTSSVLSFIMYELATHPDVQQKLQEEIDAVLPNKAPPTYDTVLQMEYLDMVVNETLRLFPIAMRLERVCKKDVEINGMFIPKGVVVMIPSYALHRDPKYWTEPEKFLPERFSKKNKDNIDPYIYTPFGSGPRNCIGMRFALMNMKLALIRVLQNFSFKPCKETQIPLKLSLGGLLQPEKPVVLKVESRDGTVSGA

O=C(O)c1cccnc1
not listed: HGF (gene 3082) | [17]
inactive: all other assays above

O=C(O)CN(CC(=O)O)CC(=O)O
not listed: [14] | [17]
inactive: all other assays above

O=C(N[C@@H](c1ccccc1)[C@@H]1CCCCN1)c1cccc(C(F)(F)F)c1Cl
active: CYP4A11 (gene 1579) 24.2 µM | [1] 86.9 µM | [2] 50 µM | [4] 83.3 µM | CYP3A5 (gene 1577) 90.6 µM | [7] 23.1 µM | [8] 21.3 µM | [9] 76.6 µM | [11] 82.8 µM | [14] 50 µM | [16] 69.4 µM
inactive: [3] | [5] | [6] | [10] | [12] | [13] | [15] | HGF (gene 3082)

N[C@@H](Cc1c[nH]c2ccccc12)C(=O)O
not listed: [11] | [14]
inactive: all other assays above
